Data as given in PubChem BioAssay.
Active and inactive are the calls of the source.

Legend:
[1] = small molecules captured by biotinylated probe aFSTL3 – biochemical, small-molecule microarray, fluorescence 635/667, stem cell growth factor project, primary screen (AID 1064); settings: higher = more signal;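 note: measures binding of the biotinylated anti-FSTL3 antibody to printed compounds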
[2] = binders from COS7 lysate, DM2A8 probe, primary screen, torsin A project, cell lysate, small-molecule microarray, fluorescence 635/667 (AID 1065); settings: higher = more signal, COS7 lysate expressing mutant human TOR1A
[3] = small molecules captured by biotinylated probe aFGF2 – biochemical, small-molecule microarray, fluorescence 635/667, stem cell growth factor project, primary screen (AID 1067); settings: higher = more signal;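 note: measures binding of biotinylated aFGF2 protein to printed compounds on slides; z-score merges feature fluorescence and signal-to-noise across triplicate slides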
[4] = small molecules captured by biotinylated probe aFGF10 – biochemical, small-molecule microarray, fluorescence 635/667, stem cell growth factor project, primary screen (AID 1071); settings: higher = more signal;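 note: score merges 667 nm spot intensity and signal to noise from triplicate slides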
[5] = target: Neurogenic locus notch homolog protein 2 (Homo sapiens) (UniProt Q04721); test: small molecules binding Notch2 protein – biochemical, small-molecule microarray, 635 nm fluorescence, stem cell growth factors, primary screen (AID 1073); settings: higher = more signal
Sequence of Neurogenic locus notch homolog protein 2 (Homo sapiens) (Q04721 whole entry, looked up, canonical isoform): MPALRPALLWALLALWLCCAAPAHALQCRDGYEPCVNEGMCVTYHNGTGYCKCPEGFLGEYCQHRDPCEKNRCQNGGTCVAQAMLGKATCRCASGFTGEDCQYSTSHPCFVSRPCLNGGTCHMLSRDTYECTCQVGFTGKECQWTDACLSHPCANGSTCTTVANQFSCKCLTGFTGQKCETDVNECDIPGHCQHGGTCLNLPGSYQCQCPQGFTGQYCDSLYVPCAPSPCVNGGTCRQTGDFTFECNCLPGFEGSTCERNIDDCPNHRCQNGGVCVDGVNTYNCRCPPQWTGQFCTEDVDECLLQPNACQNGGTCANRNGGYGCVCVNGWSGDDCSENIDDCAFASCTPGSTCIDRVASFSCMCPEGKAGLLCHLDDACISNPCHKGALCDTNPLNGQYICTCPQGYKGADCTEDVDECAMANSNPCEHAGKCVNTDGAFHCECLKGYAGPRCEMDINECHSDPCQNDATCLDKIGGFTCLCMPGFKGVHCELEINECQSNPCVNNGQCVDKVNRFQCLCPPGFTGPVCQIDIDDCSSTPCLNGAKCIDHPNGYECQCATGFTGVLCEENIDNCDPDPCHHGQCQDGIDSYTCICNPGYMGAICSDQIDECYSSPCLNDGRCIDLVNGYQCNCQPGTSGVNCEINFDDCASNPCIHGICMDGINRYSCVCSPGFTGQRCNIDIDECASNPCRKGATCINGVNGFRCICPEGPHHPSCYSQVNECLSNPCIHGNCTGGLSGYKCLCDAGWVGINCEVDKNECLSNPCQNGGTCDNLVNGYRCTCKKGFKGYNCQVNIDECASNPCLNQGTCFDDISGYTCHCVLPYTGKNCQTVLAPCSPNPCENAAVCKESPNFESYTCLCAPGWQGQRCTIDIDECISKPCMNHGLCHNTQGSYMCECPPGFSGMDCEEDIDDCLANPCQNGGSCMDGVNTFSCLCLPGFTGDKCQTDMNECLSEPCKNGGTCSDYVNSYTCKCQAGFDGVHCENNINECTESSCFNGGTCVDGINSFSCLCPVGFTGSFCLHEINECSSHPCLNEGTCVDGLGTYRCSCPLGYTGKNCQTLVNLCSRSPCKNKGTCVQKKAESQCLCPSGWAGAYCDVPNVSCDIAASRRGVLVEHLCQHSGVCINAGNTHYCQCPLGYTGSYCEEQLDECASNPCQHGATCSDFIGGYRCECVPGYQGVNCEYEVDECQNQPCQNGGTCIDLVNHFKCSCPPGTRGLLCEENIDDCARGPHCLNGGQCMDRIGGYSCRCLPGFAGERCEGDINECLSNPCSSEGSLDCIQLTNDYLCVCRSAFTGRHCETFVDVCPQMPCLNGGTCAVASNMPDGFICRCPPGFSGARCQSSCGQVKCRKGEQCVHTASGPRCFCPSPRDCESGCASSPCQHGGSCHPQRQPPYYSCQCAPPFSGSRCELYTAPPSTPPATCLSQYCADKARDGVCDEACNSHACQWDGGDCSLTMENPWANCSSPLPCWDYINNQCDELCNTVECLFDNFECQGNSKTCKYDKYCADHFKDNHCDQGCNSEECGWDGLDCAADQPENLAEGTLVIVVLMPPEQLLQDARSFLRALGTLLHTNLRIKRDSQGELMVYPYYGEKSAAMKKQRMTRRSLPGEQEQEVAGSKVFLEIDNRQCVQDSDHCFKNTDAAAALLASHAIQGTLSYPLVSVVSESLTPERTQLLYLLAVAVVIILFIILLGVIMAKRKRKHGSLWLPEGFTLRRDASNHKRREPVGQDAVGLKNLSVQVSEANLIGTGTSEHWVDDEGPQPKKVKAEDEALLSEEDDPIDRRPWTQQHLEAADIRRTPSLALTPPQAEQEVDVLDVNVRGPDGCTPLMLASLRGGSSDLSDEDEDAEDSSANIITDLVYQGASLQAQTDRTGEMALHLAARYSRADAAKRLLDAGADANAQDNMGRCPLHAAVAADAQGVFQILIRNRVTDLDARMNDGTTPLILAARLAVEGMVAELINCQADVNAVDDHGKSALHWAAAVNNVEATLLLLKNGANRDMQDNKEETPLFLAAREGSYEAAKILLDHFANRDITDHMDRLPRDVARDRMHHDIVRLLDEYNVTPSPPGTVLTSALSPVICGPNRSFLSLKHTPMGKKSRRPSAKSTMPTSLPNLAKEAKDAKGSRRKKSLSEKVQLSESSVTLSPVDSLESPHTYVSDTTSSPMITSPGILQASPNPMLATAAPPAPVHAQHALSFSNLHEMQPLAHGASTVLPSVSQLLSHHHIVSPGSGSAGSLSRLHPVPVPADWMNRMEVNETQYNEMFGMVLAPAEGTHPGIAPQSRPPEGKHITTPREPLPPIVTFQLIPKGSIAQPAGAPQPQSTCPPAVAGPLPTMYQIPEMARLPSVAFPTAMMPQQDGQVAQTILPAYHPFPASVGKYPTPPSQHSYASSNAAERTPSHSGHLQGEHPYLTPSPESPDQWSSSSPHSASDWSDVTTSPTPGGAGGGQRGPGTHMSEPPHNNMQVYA

[6] = target: Pro-neuregulin-1, membrane-bound isoform (Homo sapiens) (UniProt Q02297); test: small molecules binding neuregulin-1 protein – biochemical, small-molecule microarray, fluorescence 635/667, psychiatric disease protein project, primary screen (AID 1075); settings: NRG1 binding, 635 nm fluorescence, higher = more signal;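 note: score combines 667 nm spot fluorescence with signal to noise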
Sequence of Pro-neuregulin-1, membrane-bound isoform (Homo sapiens) (Q02297 whole entry, looked up, the tested form may be a part, canonical isoform): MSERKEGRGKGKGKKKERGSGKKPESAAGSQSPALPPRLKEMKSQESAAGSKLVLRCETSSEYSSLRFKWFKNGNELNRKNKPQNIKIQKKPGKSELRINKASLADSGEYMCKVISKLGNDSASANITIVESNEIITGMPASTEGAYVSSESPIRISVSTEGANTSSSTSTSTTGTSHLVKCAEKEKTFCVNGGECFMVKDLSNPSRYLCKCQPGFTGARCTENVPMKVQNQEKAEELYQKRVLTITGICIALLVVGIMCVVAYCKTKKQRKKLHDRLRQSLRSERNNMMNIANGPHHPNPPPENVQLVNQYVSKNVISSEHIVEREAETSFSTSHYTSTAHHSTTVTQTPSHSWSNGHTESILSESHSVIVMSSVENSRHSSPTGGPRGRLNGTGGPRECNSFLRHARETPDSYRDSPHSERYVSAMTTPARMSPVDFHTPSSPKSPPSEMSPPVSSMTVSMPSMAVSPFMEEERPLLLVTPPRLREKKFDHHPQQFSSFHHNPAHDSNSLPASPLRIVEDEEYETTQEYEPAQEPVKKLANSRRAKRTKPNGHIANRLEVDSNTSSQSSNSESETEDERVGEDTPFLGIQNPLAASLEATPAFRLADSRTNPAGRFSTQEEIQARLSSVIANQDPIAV

[7] = system: Neuregulin-1 EGF-like domain; test: small molecules binding NRG1 EGF domain – biochemical, small-molecule microarray, 635 nm fluorescence, primary screen (AID 1081); settings: higher = more signal;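 note: binding of the protein to compounds printed on small-molecule microarray slides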
[8] = FRG1 expression reporter modulators in myotubes – cell-based, C2C12 myotubes, firefly/Renilla luciferase, luminescence, FRG1 inhibition for FSHD, primary screen (AID 1084); settings: FRG1 promoter luciferase, higher = more signal, called active from +8 up or from −8 down
[9] = small molecules captured by biotinylated probe aFST – biochemical, small-molecule microarray, fluorescence 635/667, stem cell growth factor project, primary screen (AID 1086); settings: higher = more signal;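 note: score merges 667 nm fluorescence with signal-to-noise of each printed compound spot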
[10] = binders of probe aHhip on microarray, primary screen, stem cell growth factor project, biochemical, small-molecule microarray, fluorescence 635/667 (AID 1087); settings: higher = more signal;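 note: score merges spot fluorescence at 667nm with spot signal to noise ratio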
[11] = system: PRMT1 (protein arginine N-methyltransferase 1); test: small molecules binding arginine methyltransferase PRMT1 – biochemical, small-molecule microarray, 635 nm fluorescence, primary screen (AID 1088); settings: higher = more signal;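 note: binding of Prmt1 protein to compounds spotted on small-molecule microarray slides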
[12] = growth effects on S. cerevisiae YJM789 – YJM789 clinical isolate, OD600, 24 h, basal, primary screen (AID 1089); settings: higher = more signal, called active from +8 up or from −8 down;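 note: growth of clinical yeast isolate S. cerevisiae YJM 789 seeded 1000 cells per well; test concentration not given here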
[13] = S. pombe growth modifiers, basal conditions – strain 972, OD600, 24 h, no modulator, primary screen (AID 1090);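 note: basal condition with compound alone and no growth modifier present; test concentration not given here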; settings: S. pombe 972 growth, higher = more signal, called active from +8 up or from −8 down
[14] = budding yeast growth modifiers under rapamycin – strain BY4716, OD600, 96 h, primary screen (AID 1091); note: test concentration not given here; settings: S. cerevisiae BY4716 + rapamycin, higher = more signal, called active from +8 up or from −8 down
[15] = target: Torsin-1A-interacting protein 2 (Homo sapiens) (UniProt Q8NFQ8); test: small molecules binding lysate-expressed LULL1 – cell lysate, human LULL1 lysate, 635/667 nm fluorescence, primary screen (AID 1092); settings: small-molecule microarray, hLULL1 lysate binding, 635 nm fluorescence; higher = more signal;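 note: probe is lysate of COS7 cells overexpressing human LULL1; score merges per-feature 667 nm fluorescence with signal-to-noise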
Sequence of Torsin-1A-interacting protein 2 (Homo sapiens) (Q8NFQ8 whole entry, looked up): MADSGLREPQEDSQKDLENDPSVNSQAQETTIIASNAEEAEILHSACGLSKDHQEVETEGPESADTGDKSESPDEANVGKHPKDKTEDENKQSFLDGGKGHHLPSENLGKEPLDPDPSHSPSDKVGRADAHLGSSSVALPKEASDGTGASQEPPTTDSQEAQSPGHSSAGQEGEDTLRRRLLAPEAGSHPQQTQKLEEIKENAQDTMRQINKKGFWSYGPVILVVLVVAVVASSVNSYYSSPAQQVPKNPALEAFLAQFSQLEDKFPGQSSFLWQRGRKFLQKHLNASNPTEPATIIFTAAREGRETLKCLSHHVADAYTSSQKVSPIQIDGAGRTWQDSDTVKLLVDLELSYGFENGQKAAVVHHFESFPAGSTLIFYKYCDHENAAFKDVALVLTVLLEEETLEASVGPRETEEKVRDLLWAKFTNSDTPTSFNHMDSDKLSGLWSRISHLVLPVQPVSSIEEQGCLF

[16] = optical density change of DRC41 E. coli – strain DRC41, OD650, 24 h, E. coli filamentation project, primary screen (AID 1093);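 note: MC1000 strain lacking acrAB efflux and sulA so SOS filamentation is blocked; test concentration not given here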; settings: E. coli DRC41 growth, higher = more signal, called active from +8 up or from −8 down
[17] = probe aLefty2 binding to arrayed compounds – biochemical, biotinylated probe, 635/667 nm fluorescence, primary screen (AID 1094); settings: small-molecule microarray, higher = more signal;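 note: score merges spot fluorescence near 667 nm with spot signal-to-noise ratio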
[18] = system: Noggin (protein binding on small-molecule microarray); test: small molecules binding Noggin protein – biochemical, 635/667 nm fluorescence, primary screen (AID 1095); settings: 635 nm fluorescence, higher = more signal;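 note: score merges 667 nm feature fluorescence with signal to noise over triplicate slides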
[19] = target: Neurogenic locus notch homolog protein 3 (Homo sapiens) (UniProt Q9UM47); test: small molecules binding NOTCH3 protein – biochemical, 635/667 nm fluorescence, primary screen (AID 1096); settings: small-molecule microarray, 635 nm fluorescence, higher = more signal
[20] = probe aEGFR binding to arrayed compounds – biochemical, biotinylated probe, 635/667 nm fluorescence, primary screen (AID 1097); settings: small-molecule microarray, higher = more signal;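 note: probe is a biotinylated anti-EGFR antibody binding compounds printed on slides; score combines fluorescence near 667 nm and signal to noise of each spot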

Row | SMILES | composite z-score [1] | composite z-score [2] | composite z-score [3] | composite z-score [4] | composite z-score [5] | composite z-score [6] | composite z-score [7] | z-score [8] | composite z-score [9] | composite z-score [10] | composite z-score [11] | z-score [12] | z-score [13] | z-score [14] | composite z-score [15] | z-score [16] | composite z-score [17] | composite z-score [18] | composite z-score [19] | composite z-score [20]
1 | C=CCC(OC(C)=O)[C@@H]1[C@@H](N(Cc2ccc(-c3cccc(C(F)(F)F)c3)o2)C(=O)Cc2ccc(F)cc2)c2cc(OCCCO)ccc2N1C(=O)c1ccc2ccccc2c1 (stereo not given in full) | 0.196 | 0.167 | -0.133 | -0.428 | -0.58 | -0.28 | -0.0656 | 0.512 (inactive) | 0.487 | -0.0994 | -1.22 | -0.428 (inactive) | 0.498 (inactive) | -1.2 (inactive) | -0.305 | -0.381 (inactive) | -0.0485 | 0.0055 | -0.35 | 0.0804
2 | Cc1ccc(S[C@]2(C(=O)NCCN3CCOCC3)CC(=O)N(C3CCCCC3)[C@@H]2c2ccc(CO)cc2I)cc1 | -1.01 | 0.866 | -0.0687 | 0.841 | 0.955 | 1.61 | 1.22 | -2.05 (inactive) | 0.259 | -0.279 | 1.53 | -0.376 (inactive) | 0.174 (inactive) | 1.28 (inactive) | 3.23 | -0.385 (inactive) | -0.0512 | 0.824 | 1.07 | -0.313
3 | NCCCC[C@@H]1NC(=O)[C@H]2C[C@@H](C(=O)NCc3ccc(F)cc3)[C@@H](c3cccc(OCCO)c3)N2C1=O | -0.261 | 0.357 | -0.0262 | 0.527 | 0.772 | 1.09 | 1.33 | -0.0673 (inactive) | 0.182 | -0.0994 | 1.56 | 1.74 (inactive) | -0.0785 (inactive) | 0.482 (inactive) | 2.69 | -0.765 (inactive) | -0.0258 | 1.81 | 1.05 | 0.0176
4 | CN(C)CCCC[C@@H]1NC(=O)[C@@H]2C[C@H](C(=O)NCc3ccc(F)cc3)[C@H](c3ccc(O)cc3)N2C1=O | 0.274 | 0.295 | -0.103 | 0.203 | -0.446 | 0.625 | 1.49 | 0.254 (inactive) | -0.512 | -0.191 | 1.34 | 0.582 (inactive) | -1.4 (inactive) | 0.0709 (inactive) | 2.72 | -0.585 (inactive) | 0.164 | 1.9 | 0.968 | 0.364
5 | Cc1ccc(F)cc1S(=O)(=O)N[C@@H]1CCN(Cc2ccc3[nH]ccc3c2)C1 | -0.0434 | 0.216 | -0.0717 | 0.652 | 0.523 | 0.91 | 0.563 | -3.16 (inactive) | 0.356 | -0.134 | 0.556 | -0.765 (inactive) | -2.97 (inactive) | -0.873 (inactive) | 2.31 | -1.76 (inactive) | -0.177 | 0.418 | 0.933 | -0.0512
6 | C[C@]1(C(=O)NCC(F)(F)F)c2ccccc2C(=O)N(Cc2ccc(OC(F)(F)F)cc2)[C@H]1c1ccc(CO)cc1 | -0.303 | 0.67 | -0.0757 | 0.198 | -0.298 | 0.0763 | 0.531 | -3.89 (inactive) | -0.209 | -0.0645 | 0.64 | 0.0118 (inactive) | -0.47 (inactive) | -0.568 (inactive) | 1.03 | -0.975 (inactive) | -0.133 | 0.344 | -0.464 | -0.0987
7 | COC(=O)[C@@]1(Cc2ccc(F)cc2)[C@H]2c3cc(C(=O)N(C)C)n(CCn4cc([N+](=O)[O-])nc4C)c3C[C@H]2CN1C(=O)c1ccccc1 | 0.729 | -0.498 | 0.22 | 0.422 | 1.43 | 1.36 | 1.19 | 1.26 (inactive) | 0.593 | -0.166 | -0.394 | 0.126 (inactive) | 0.713 (inactive) | 0.942 (inactive) | 2.87 | -1.66 (inactive) | 0.12 | -0.885 | -0.455 | -0.0039
8 | COCCOC(=O)N1C(=O)[C@@]2(c3cc(C#CC4=CCCCC4)ccc31)[C@H](C(=O)N1CCN(c3ncccn3)CC1)[C@H]1C(=O)O[C@H](c3ccccc3)[C@H](c3ccccc3)N1[C@@H]2c1ccccc1OCCO | -0.285 | 0.943 | 0.0346 | 0.616 | 0.793 | 0.591 | 1.15 | 1.45 (inactive) | 0.636 | -0.0237 | 1.53 | 1.3 (inactive) | 0.683 (inactive) | 4.42 (inactive) | 2.75 | 1.96 (inactive) | -0.0687 | 1.14 | 1.04 | -0.0749
9 | Cc1ccc(S(=O)(=O)N2[C@@H](c3ccccc3)C(C(=O)O)=CC[C@H]2c2ccc(C#N)cc2)cc1 | 0.163 | -0.198 | 0.0624 | 1.07 | 1.39 | 1.72 | 0.808 | -3.73 (inactive) | 0.538 | -0.265 | 1.21 | -0.143 (inactive) | 0.612 (inactive) | -0.371 (inactive) | 3.39 | -1.5 (inactive) | -0.003 | -0.495 | 0.721 | -0.0238
